Results: PubChem BioAssay (NCATS)
Records with an inconclusive call do not appear. Unmarked numbers belong to inactive results. Calls of active or inactive are those of the source. Calls come from the whole dose curve; as a rule, active = well fitted cell-killing curve with a large enough effect; inconclusive = small, poorly fitted or top-dose-only effect; inactive = flat fitted curve, though single readings scatter.

Test: G06 Cancer Cell Toxicity qHTS against the NCATS CANVASS Library (AID 1347368); note: nearly all actives have a fitted effect of over 60% in size
Details: G06 dog glioma cells, viability ATP luminescence, 72 h; series mostly up to 46.1 µM; activity change, negative = cytotoxic: at the top concentration
Description: Natural products and their derivatives continue to be wellsprings of nascent therapeutic potential. However, many laboratories have limited resources for biological evaluation, leaving their previously isolated or synthesized compounds largely or completely untested. To address this issue, the Canvass library of natural products was assembled (https://tripod.nih.gov/canvass), in collaboration with academic and industry researchers, for quantitative high-throughput screening (qHTS) across a diverse set of cell-based and biochemical assays. The pure (>85% purity by liquid chromatography/mass spectrometry [LC/MS]) Canvass library of 346 natural products were submitted by 45 academic laboratories and companies around the world. We collected pure natural products to circumvent deconvolution and structure elucidation due to time and resource limitations. The library was formatted into 1536-well plates and evaluated in 50 qHTS (in an 11-pnt concentration series) bioassays with broad scope of disease-relevant mechanisms. The resulting data set from 50 different assays was then systematically analyzed to identify overall trends and specific natural products with interesting biological activities. Reported herein are the results of each individual qHTS and their corresponding assay protocol. This assay uses ATP (luminescence) content to measure the cytotoxiciy of compounds on G06 dog glioma cancer cell line. National Center for Advancing Translational Sciences (NCATS), Rockville, MD National Institute of Health (NIH), Bethesda, Maryland
Cancer Cell Toxicity qHTS protocol: for cell lines G06, J3T, and SDT. 1. In a 1536 well, tissue culture treated white solid bottom plates (Corning 7494), 5 uL of G06 cell solution (final concentration of 500 cells / well) was dispensed using the Multidrop Combi dispenser (Thermo Fisher Scientific) into columns 2, 3, 5-48. 2. Control and compounds were pin transferred (~23 nL volume) to the assay plates via Wako Pin-tool (Wako Automation, Richmond VA) equipped with a 1536 pin head. The compounds were transferred to columns 5-48 resulting in a final concentration ranging from 0.17 nM to 103 uM. Dose response titration of Bortezomib was pin transferred into column (1mM; 1:2 dilution; 16 points) resulting to a final concentration range of 0.1 nM - 4.6 uM. 3. The assay plates were further incubated in the at 37C, 5% CO2, 95% Rh for 72 hr. 4. After incubation, 3 uL of CellTiterGlo reagent (Promega) was added to the assay plates (column 1-48, rows 1-32) and centrifuged for 15 sec at 1000 rpm to remove bubbles. 5. Luminescence signal was acquired via the ViewLux plate reader (PerkinElmer) using a clear emission filter, 2 sec exposure, and 1x binning settings.
% is set by controls: 0 for no effect and ±100 for the full control effect; potency is the fitted concentration of half-maximal effect.

SMILES | Potency | activity change, negative = cytotoxic | outcome
O=C(c1ccccc1O)c1[nH]c(Cl)c(Cl)c1-n1c(C(=O)c2ccccc2O)cc(Cl)c1Cl | 5.9 µM (active) |  | 
CCCC[C@@H]1CC[C@H]2CCCC(CCC)N12 (some centres undefined) |  | -8.57% | 
CC[N@@+]1([O-])C[C@]2(C)CC[C@@H](O)[C@@]34C5C[C@H]6CC[C@@]5(C(C[C@H]23)C41)[C@H](O)[C@@]6(O)CO (some centres undefined) |  | -10.9% | 
CO[C@@H](/C=C/CC/C=C/C(=O)O)[C@@H](O)[C@H](C)[C@@H](O)/C(C)=C/[C@H](C)C(=O)CCCC1CC(=O)NC(=O)C1 |  | 2.73% | 
CC(=O)N[C@H]1CCN2CCC[C@H]12 |  | -7.34% [at 103 µM] | 
CC1=CC2CC[C@@H]3[C@@H](C)C[C@H](C)[C@@H](C1)N23 (some centres undefined) |  |  | inactive
C=C1[C@@H](C)[C@H]2[C@H](Cc3ccccc3)NC(=O)[C@]23OC(=O)/C=C/[C@H](O)CCC[C@@H](C)C/C=C/[C@H]3[C@@H]1O | 2.35 µM (active) |  | 
CCN1C[C@]2(C)CC[C@@H](O)[C@]34C1[C@H](C[C@H]23)C12CCC(CC14)[C@](O)(CO)[C@H]2O (some centres undefined) |  | -12.5% | 
COc1ccc(C23Oc4cc(OC)cc(OC)c4[C@](O)([C@H](c4ccccc4)C2C(=O)NCCCCNC(=O)c2ccccc2)[C@@H]3O)cc1 (some centres undefined) |  | -7.21% | 
COc1ccc2c(c1)[nH]c1c(C)nccc12 | 24.1 µM (active) |  | 
C[C@@H]1CC[C@@H](c2ccoc2)N2C[C@@]3(CC[C@@H]12)CS[C@@]1(CC[C@H]2[C@H](C)CC[C@@H](c4ccoc4)N2[C@@H]1O)C3 | 7.43 µM (active) |  | 
NCCc1ccccc1 |  | -1.62% | 
CCCCC[C@@H]1OC(=O)[C@@H](C)N(C)C(=O)[C@H](CCCCC)OC(=O)C(C)N(C)C(=O)[C@H](CCCCC)OC(=O)[C@@H](C)N(C)C(=O)[C@H](CCCCC)OC(=O)C(C)N(C)C1=O (some centres undefined) | 18.7 µM (active) |  | 
CNCCc1ccc(O)cc1 |  |  | inactive
CC1=CC(=O)C2=C(C)C[C@H](O)[C@@H]3[C@H](OC(=O)[C@@H]3C)[C@@H]12 |  | 2.8% | 
CC=C1CN(C=O)[C@H]2C[C@@H]1[C@@H](C(=O)OC)[C@@]13CCOC21Nc1ccccc13 (some centres undefined) |  | -15.5% | 
CN1C(=O)[C@]23CC4C(C)(C)[C@@]5(C[C@@]41CN2CC[C@@]3(C)O)C(=O)Nc1c5ccc2c1OC=CC(C)(C)O2 (some centres undefined) | 7.43 µM (active) |  | 
CC[C@@H]1CN2CC[C@@]3(O)C(=Nc4cccc(OC)c43)[C@@H]2C[C@@H]1/C(=C\OC)C(=O)OC |  | -19.1% | 
c1ccc2c3c([nH]c2c1)CNCC3 |  | -28.8% | 
CO[C@@H](/C=C/CC/C=C/C(=O)O)[C@@H](O)[C@H](C)/C=C(\C)[C@@H](O)[C@H](C)C(=O)CCCC1CC(=O)NC(=O)C1 |  | -2.18% | 
CNCCc1c[nH]c2ccccc12 |  | -4.48% | 
CCC[C@H]1CC[C@H]2[C@H](C)CCC[C@H]2N1 |  | -4.08% | 
CCC(=O)CCCCC[C@@H]1NC(=O)[C@H]2CCCCN2C(=O)[C@H]([C@@H](C)CC)NC(=O)[C@H](Cc2cn(OC)c3ccccc23)NC1=O | 0.743 µM (active) |  | 
COC(=O)C1=C2Nc3ccccc3[C@@]23CCN2CC(C(C)=O)C1C[C@H]23 (some centres undefined) |  | -8.01% | 
